Here are results for 6 compounds from PubChem BioAssay (NCATS).

Records with an inconclusive call do not appear. Active and inactive are the calls of the source. Unless noted, calls come from the whole dose curve; as a rule, active = well fitted curve in the direction sought with a large enough effect; inconclusive = small, poorly fitted or top-dose-only effect, or another doubt; inactive = no such curve, though single readings can be large; an effect the other way counts as inactive or inconclusive.

In assay [1] the target is Glucocorticoid receptor (Homo sapiens) (UniProt P04150). The assay can be described thus: qHTS assay for small molecule agonists of glucocorticoid receptor signaling (AID 588532; active = well fitted curve in the direction sought with a large enough effect in the signal ratio, with a control signal flat; the % refers to the signal ratio;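 note: 100% = dexamethasone at 0.1 µM and 0% = DMSO only wells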). To be noted: HeLa MMTV-bla, beta-lactamase ratio, agonist, 18 h; stronger effect = higher value; percent of dexamethasone control, DMSO zero. The method, boiled down:
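Titration series, up to 92 uM, applied to GRE-bla HeLa cells for 18 h at 37 C. Detection by CCF4 FRET substrate after 2 h at RT.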

Assay [2] is described as follows: qHTS assay for small molecule antagonists of peroxisome proliferator-activated receptor delta signaling (AID 588535; active = well fitted inhibition curve with a large enough effect in the signal ratio, with a control signal flat, not every such curve was filed as active; the % refers to the signal ratio;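 for max response: cells co-treated with a PPAR-delta agonist as stimulator during compound exposure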). Particulars: HEK293T PPARd-UAS-bla, beta-lactamase FRET ratio, 18 h; 460 nm channel. A digest of the protocol: (§1)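 GeneBLAzer PPAR-delta-UAS-bla HEK293T cells in medium with 2% charcoal/dextran FBS were preincubated 5 hrs at 37 C, then given compounds, incubated 18 hrs at 37 C, and read by CCF4 beta-lactamase fluorescence; IC50 from Hill fits.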
(In general: In qHTS, concentration-response curves come from the screen itself.)

For assay [3], the target named is Peroxisome proliferator-activated receptor delta (Homo sapiens) (UniProt Q03181). The description is as above. To be noted: HEK293T PPARd-UAS-bla, beta-lactamase FRET ratio, 18 h; series mostly up to 76.7 µM. A digest of the protocol:
as §1

Assay [4] addresses Vitamin D3 receptor (Homo sapiens) (UniProt P11473). The assay can be described thus: qHTS assay for small molecule antagonists of vitamin D receptor signaling (AID 588541; calls by dose curve;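 note: receptor activated by calcitriol during compound treatment; % is set by controls: 0 for no effect and ±100 for the full control effect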). To be noted: HEK293T VDR-UAS-bla, beta-lactamase ratio, antagonist mode; series mostly up to 76.7 µM. The method, boiled down:
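VDR-UAS-bla HEK293T cells (2000/well, 2% charcoal-stripped FBS) were treated with titrated compounds plus 1-alpha,25-dihydroxyvitamin D3 (50 nM or 3 nM final) for 16 h at 37 C. CCF4 beta-lactamase fluorescence was read; Hill fits gave IC50.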

For assay [5] the target is unchanged. The assay can be described thus: qHTS assay for small molecule agonists of vitamin D receptor signaling (AID 588543; calls by dose curve;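 note: 0% = DMSO basal and 100% = reference agonist control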). Particulars: HEK293T VDR-UAS-bla, beta-lactamase ratio, 16 h; series mostly up to 76.8 µM. A digest of the protocol: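 β-lactamase reporter, VDR-UAS-bla HEK293T, agonist mode. Cells plated 5 h at 37 °C, compound titration 16 h at 37 °C, CCF4 dye 2 h RT, ratio 460/530 nm. Hill fit → EC50, efficacy vs 50 nM 1α,25-(OH)2D3.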

For assay [6], the target named is Thyroid hormone receptor beta (Homo sapiens) (UniProt P10828). The assay can be described thus: qHTS assay for small molecule agonists of thyroid hormone receptor beta signaling (AID 588545; calls by dose curve;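 note: 0% = DMSO only and 100% = 10 nM T3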). Particulars: TR-UAS-bla GripTite HEK 293, beta-lactamase ratio, agonist mode, 18 h; series mostly up to 76.7 µM. The method, boiled down: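 TR-UAS-bla-GripTite HEK 293 cells in medium with 2% charcoal/dextran FBS, 0.1 mM NEAA and 1 mM sodium pyruvate were treated with titrated compounds for 18 hrs at 37 C. Beta-lactamase reporter was read with CCF4 dye (ex 405, em 460/530 nm); EC50 from Hill fits.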

Assay [7] is described as follows: qHTS assay for small molecule antagonists of retinoid X receptor alpha signaling (AID 588546; active = well fitted inhibition curve with a large enough effect in the signal ratio, with a control signal flat, not every such curve was filed as active; the % refers to the signal ratio; note: potency is the fitted concentration of half-maximal effect;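 for max response: cells stimulated with 9-cis-retinoic acid as agonist; % is set by controls: 0 for no effect and ±100 for the full control effect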). To be noted: HEK293T RXRa-UAS-bla, beta-lactamase ratio, antagonist mode; measured here: W530 green channel, cytotoxicity proxy. The method, boiled down:
(§2)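 Beta-lactamase reporter inhibition, read as CCF4 fluorescence ratio (ex 405, em 460/530 nm) after 2 h at RT. HEK293T UAS-bla cells, 2500/well, were stimulated with 9-cis-RA at 500 or 100 nM final alongside test compound for 18 h at 37 C.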

The target in assay [8] is Retinoic acid receptor RXR-alpha (Homo sapiens) (UniProt P19793). The description is as above. Particulars: HEK293T RXRa-UAS-bla, beta-lactamase ratio, antagonist mode. The method, boiled down:
as §2

A short description of assay [9]: qHTS assay for small molecule activators of the p53 signaling pathway (AID 651743; active = well fitted activation curve with a large enough effect in the signal ratio, not every such curve was filed as active; the % refers to the signal ratio; note: potency is the fitted concentration of half-maximal effect; for activation: % of control where 0% means no effect). Particulars: HCT-116 p53RE-bla, beta-lactamase FRET ratio, 16 h; activation: stronger effect = higher value. The method, boiled down: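 p53RE-bla HCT-116 cells with a stably integrated beta-lactamase reporter under p53 response elements were plated, rested 5 hours at 37 C/5% CO2, then exposed to compounds in DMSO for 16 hours at 37 C. LiveBLAzer B/G FRET substrate was read after 2 hours at room temperature.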

Assay [10] in a line: qHTS assay for environmental chemicals that activate the Aryl hydrocarbon Receptor (AhR) signaling pathway (AID 651777). Note: % of control where 0% means no effect; nearly all actives have a fitted effect of over 15% in size. Particulars: 1A2-DRE human hepatoma cells, luciferase, 24 h; activation: stronger effect = higher value. A digest of the protocol:
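Luminescence read-out: One-Glo added for 30 min at RT after 24 hr compound treatment (37 C, 5% CO2) of human hepatoma cells expressing a DRE/CYP1A2 promoter–luciferase reporter; increased signal indicates AhR activation.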

The nature of assay [11]: qHTS assay for small molecule agonists of the antioxidant response element (ARE) signaling pathway measured by Nrf2-dependant transcriptional activity (AID 720636; active = well fitted curve in the direction sought with a large enough effect in the repeat runs; an effect the other way counts as inactive or inconclusive;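 note: HepG2 cells with an ARE-driven luciferase reporter; % of control where 0% means no effect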). To be noted: ARE-luc HepG2, Nrf2 luciferase reporter, 16 h; series mostly up to 92.4 µM. A digest of the protocol: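 HepG2 ARE-luc reporter line, 1% dialyzed FBS; 6 hr attachment at 37 C, compound pinned in, 16 hr at 37 C/5% CO2; ONE-Glo, 30 min RT, luminescence read.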

Assay [12] in a line: qHTS assay for small molecule agonists of the antioxidant response element (ARE) signaling pathway measured by Nrf2-dependant transcriptional activity - cell viability counter screen (AID 720653; active = well fitted curve in the direction sought with a large enough effect in the repeat runs; an effect the other way counts as inactive or inconclusive; note: % is set by controls: 0 for no effect and ±100 for the full control effect). Particulars: ARE-bla HepG2 viability, CellTiter-Glo ATP luminescence, 16 h; max response: stronger effect = lower value. A digest of the protocol: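 ARE-bla HepG2 cells (2,000/well) rested 5 hrs at 37C/5% CO2, then exposed to compounds in DMSO for 16 hrs. Viability was read in the same wells as intracellular ATP by luminescence, 30 min at room temperature after reagent addition.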

A short description of assay [13]: qHTS assay for cell viability of HEK293 cells (AID 743288). Note: % is set by controls: 0 for no effect and ±100 for the full control effect; nearly all actives have a fitted effect of over 50% in size. Particulars: ATP luminescence (CellTiter-Glo), 18 h; max response: stronger effect = lower value. The method, boiled down:
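Environmental chemicals tested in qHTS format against parental HEK293 cells; 18 h treatment, 37 C; read-out ATP luminescence (CellTiter-Glo), 30 min RT development.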

Assay [14] is described as follows: qHTS assay for cell viability of the p53RE-bla HCT-116 cell line (AID 743292). Note: % is set by controls: 0 for no effect and ±100 for the full control effect; nearly all actives have a fitted effect of over 55% in size. To be noted: p53RE-bla HCT-116 viability, ATP luminescence, 16 h; series mostly up to 95 µM. A digest of the protocol: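 Luminescent ATP quantitation (CellTiter-Glo) served as the viability read-out; reagent was added after 16 h compound exposure at 37 C and read after 30 min at room temperature. Cells: p53RE-bla HCT-116, 4,000 per well.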

The target in assay [15] is Nuclear receptor subfamily 1 group I member 2 (Rattus norvegicus) (UniProt Q9R1A7). The assay can be described thus: qHTS assay for small molecule activators of the rat pregnane X receptor (rPXR) signaling pathway (AID 651751; call rule not given here; note: 0% is about no effect). Particulars: rPXR reporter cells, luciferase (One-Glo), 24 h.
The nature of assay [16]: qHTS assay for small molecule activators of the human pregnane X receptor (PXR) signaling pathway (AID 720659; call rule not given here; note: 0% is about no effect). To be noted: DPX-2 HepG2 CYP3A4-luciferase, 24 h; series mostly up to 92.3 µM.
For assay [17], the target named is Thyroid hormone receptor beta (Homo sapiens) (UniProt P10828). The assay can be described thus: qHTS assay for small molecule antagonists of thyroid hormone receptor beta signaling (AID 588547; active = well fitted inhibition curve with a large enough effect in the signal ratio, with a control signal flat, not every such curve was filed as active; the % refers to the signal ratio;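 note: cells stimulated with 0.4 nM T3 agonist during compound exposure; % is set by controls: 0 for no effect and ±100 for the full control effect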). To be noted: TR-UAS-bla HEK293, beta-lactamase ratio, antagonist mode, 18 h. A digest of the protocol:
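TR-UAS-bla GripTite HEK293 cells in 2% charcoal/dextran FBS medium were preincubated 4 h at 37 C, given compound (0.59 nM to 92 uM) plus 0.4 nM T3 (final) for 18 h, then CCF4 for 2 h at RT; Hill fit gave IC50.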

Assay [18] has as its target Peroxisome proliferator-activated receptor alpha (Homo sapiens) (UniProt Q07869). The assay can be described thus: qHTS assay for small molecule agonists of the peroxisome proliferator-activated receptor alpha (PPARalpha) signaling pathway (AID 651778). For max response: % of control where 0% means no effect. Note: potency is the fitted concentration of half-maximal effect. To be noted: PathHunter PPARalpha complementation, chemiluminescence, 6 h; max response: stronger effect = higher value. A digest of the protocol:
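Cells plated at 2,000/well and held overnight at 37 C, 5% CO2, then compound added by pin tool for 6 hr; after PathHunter detection reagent and 60 min at room temperature, chemiluminescence from enzyme complementation was read.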

Assay [19] has as its target Peroxisome proliferator-activated receptor gamma (Homo sapiens) (UniProt P37231). The assay can be described thus: qHTS assay for small molecule agonists of peroxisome proliferator-activated receptor gamma signaling (AID 588536; active = well fitted curve in the direction sought with a large enough effect in the signal ratio, with a control signal flat, not every such curve was filed as active; the % refers to the signal ratio;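 note: 0% = DMSO basal wells and 100% = rosiglitazone at 2 µM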). Particulars: HEK293 PPARg-UAS-bla, beta-lactamase ratio, 16 h, percent of rosiglitazone response, DMSO as zero; series mostly up to 76.7 µM. A digest of the protocol:
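GeneBLAzer PPAR-gamma-UAS-bla HEK293 cells in 1% charcoal/dextran-treated FBS medium were treated 16 h at 37 C with compounds. Beta-lactamase activity was read by CCF4 ratio (460/530 nm). Response was normalized to 2 uM rosiglitazone (100%) and DMSO, then Hill-fitted for EC50 and efficacy.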

A short description of assay [20]: qHTS assay for small molecule agonists of retinoid X receptor alpha signaling (AID 588544). To be noted: HEK293T RXRa-UAS-bla, beta-lactamase reporter, 18 h; 530 nm emission.

Chain of Nuclear receptor subfamily 1 group I member 2 (Rattus norvegicus) (Q9R1A7 whole entry, looked up): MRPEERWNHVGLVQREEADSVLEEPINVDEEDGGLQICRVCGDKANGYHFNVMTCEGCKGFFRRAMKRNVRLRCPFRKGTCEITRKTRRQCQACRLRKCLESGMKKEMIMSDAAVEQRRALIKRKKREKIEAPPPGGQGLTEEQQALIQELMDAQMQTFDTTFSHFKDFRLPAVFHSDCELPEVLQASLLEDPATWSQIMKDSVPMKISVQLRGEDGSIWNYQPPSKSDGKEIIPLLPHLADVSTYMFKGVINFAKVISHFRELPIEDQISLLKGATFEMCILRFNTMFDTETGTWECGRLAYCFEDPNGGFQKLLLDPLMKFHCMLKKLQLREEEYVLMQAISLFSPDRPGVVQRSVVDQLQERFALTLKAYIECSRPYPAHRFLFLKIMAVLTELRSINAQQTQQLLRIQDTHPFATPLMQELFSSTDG
Chain of Peroxisome proliferator-activated receptor delta (Homo sapiens) (Q03181 whole entry, looked up): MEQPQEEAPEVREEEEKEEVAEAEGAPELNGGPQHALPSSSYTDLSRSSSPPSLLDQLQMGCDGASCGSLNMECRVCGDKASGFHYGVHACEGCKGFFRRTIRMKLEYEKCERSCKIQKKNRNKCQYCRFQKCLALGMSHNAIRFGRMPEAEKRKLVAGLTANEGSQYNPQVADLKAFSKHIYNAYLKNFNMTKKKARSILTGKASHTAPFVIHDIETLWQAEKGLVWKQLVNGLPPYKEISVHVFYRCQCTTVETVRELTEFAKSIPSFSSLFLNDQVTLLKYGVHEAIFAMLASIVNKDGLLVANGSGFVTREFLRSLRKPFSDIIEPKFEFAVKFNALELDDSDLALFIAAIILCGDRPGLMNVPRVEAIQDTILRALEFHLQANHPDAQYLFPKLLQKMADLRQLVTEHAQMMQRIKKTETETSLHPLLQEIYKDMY
Chain of Retinoic acid receptor RXR-alpha (Homo sapiens) (P19793 whole entry, looked up): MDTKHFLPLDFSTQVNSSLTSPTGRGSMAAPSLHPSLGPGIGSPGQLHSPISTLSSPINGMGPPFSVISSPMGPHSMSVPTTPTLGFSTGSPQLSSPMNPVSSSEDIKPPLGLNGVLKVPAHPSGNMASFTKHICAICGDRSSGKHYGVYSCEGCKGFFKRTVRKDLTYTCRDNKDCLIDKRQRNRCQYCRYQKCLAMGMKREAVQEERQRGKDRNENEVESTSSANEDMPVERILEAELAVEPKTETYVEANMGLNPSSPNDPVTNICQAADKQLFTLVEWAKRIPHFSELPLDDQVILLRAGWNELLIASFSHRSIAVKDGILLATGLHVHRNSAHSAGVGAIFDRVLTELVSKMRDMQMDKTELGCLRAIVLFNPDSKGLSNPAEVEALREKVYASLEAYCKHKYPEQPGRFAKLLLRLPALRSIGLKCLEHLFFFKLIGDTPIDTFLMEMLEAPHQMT
Chain of Vitamin D3 receptor (Homo sapiens) (P11473 whole entry, looked up): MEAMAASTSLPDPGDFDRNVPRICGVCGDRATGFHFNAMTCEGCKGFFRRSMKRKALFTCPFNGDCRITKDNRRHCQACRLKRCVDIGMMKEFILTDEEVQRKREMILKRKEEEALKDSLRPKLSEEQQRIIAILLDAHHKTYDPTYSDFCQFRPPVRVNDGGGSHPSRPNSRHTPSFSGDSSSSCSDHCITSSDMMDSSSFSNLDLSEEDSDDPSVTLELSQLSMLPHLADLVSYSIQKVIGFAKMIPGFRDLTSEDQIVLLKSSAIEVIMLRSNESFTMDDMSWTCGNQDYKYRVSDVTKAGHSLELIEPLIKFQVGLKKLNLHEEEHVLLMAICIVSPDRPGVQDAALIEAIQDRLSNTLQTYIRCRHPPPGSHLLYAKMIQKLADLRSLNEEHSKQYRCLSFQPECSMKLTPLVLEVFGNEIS
Chain of Peroxisome proliferator-activated receptor gamma (Homo sapiens) (P37231 whole entry, looked up): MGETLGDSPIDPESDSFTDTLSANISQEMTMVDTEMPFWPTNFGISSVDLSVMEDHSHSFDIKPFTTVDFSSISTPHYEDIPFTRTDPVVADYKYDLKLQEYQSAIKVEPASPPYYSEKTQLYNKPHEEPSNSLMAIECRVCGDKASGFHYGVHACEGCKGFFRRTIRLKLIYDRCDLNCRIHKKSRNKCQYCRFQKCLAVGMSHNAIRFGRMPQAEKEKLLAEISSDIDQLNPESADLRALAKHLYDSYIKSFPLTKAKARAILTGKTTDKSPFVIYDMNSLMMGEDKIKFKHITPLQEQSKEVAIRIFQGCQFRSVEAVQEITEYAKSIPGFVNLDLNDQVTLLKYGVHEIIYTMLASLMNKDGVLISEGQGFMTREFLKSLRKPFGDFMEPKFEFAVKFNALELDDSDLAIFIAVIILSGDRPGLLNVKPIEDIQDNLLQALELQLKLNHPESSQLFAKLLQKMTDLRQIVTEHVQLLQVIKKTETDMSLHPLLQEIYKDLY
Chain of Peroxisome proliferator-activated receptor alpha (Homo sapiens) (Q07869 whole entry, looked up): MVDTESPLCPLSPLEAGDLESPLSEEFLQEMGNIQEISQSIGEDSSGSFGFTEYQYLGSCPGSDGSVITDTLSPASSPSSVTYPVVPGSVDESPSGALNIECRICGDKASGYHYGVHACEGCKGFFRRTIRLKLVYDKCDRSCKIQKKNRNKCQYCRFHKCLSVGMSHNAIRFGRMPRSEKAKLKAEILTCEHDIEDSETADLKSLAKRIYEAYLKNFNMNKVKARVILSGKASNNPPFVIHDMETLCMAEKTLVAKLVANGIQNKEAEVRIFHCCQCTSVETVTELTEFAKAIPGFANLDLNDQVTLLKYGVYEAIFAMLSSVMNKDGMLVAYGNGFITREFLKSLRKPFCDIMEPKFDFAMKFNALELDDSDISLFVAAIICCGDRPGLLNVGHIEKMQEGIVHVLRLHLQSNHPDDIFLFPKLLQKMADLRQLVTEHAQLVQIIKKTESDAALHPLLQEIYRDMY
Chain of Glucocorticoid receptor (Homo sapiens) (P04150 whole entry, looked up): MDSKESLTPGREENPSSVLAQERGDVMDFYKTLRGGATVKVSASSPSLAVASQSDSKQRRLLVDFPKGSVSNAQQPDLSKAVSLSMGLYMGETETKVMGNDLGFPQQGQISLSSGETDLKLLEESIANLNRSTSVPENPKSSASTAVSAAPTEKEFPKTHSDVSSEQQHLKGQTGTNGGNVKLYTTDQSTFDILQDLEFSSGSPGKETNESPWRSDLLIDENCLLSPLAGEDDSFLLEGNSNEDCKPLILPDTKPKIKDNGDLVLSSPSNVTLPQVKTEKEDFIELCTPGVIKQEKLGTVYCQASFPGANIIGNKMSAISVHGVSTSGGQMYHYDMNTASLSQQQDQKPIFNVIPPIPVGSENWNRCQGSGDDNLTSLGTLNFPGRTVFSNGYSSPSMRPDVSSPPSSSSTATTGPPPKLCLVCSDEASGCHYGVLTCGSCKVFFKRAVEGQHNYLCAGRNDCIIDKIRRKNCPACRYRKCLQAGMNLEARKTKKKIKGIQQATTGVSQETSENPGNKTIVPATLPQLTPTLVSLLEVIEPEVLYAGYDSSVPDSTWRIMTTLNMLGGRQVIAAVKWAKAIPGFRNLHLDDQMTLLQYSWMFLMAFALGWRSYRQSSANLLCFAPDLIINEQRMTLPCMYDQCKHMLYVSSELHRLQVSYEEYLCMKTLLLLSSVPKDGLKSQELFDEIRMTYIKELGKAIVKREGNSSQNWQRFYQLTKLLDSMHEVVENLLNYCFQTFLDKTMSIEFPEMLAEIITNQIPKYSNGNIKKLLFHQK
Chain of Thyroid hormone receptor beta (Homo sapiens) (P10828 whole entry, looked up): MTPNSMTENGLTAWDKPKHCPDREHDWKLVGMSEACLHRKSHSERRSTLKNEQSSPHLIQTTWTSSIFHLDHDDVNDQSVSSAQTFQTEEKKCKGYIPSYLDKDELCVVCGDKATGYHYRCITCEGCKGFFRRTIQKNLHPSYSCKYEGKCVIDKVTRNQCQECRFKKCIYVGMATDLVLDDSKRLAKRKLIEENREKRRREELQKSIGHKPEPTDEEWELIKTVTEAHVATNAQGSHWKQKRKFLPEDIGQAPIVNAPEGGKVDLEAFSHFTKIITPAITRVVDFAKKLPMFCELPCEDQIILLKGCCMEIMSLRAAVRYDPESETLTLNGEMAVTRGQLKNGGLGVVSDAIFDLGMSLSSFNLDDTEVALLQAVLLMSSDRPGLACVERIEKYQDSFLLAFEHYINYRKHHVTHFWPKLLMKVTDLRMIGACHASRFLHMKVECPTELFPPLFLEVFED

Regarding `CCCCCCCCCCCC[N+](C)(C)C`, the activation is -4.8% (inactive) in assay [1], 12.8% (inactive) in assay [9] and 9.5% (inactive) in assay [10]. Moreover, the max response in assay [2] was -26.8%; in [7], 5.9%; in [12] it was -23.2% (inactive); in [13], -25.6% (inactive); in [15] it was -11.2% (inactive). Besides, the Potency entry in assay [3], in assay [4], in assay [6], in [11] and in assay [14] was “inactive” throughout. Further, the result in [5] and in assay [16] was inactive. Further, in assay [8], the Potency was 17.8 µM (active).

Regarding `CCCCCCCCCCCCCCC`, the activation in assay [1] is -6.59% (inactive). Further, the max response is -0.185% in [2]; -8.06% in [7]; -6.6% (inactive) in assay [8]; -1.61% (inactive) in assay [18]; 10.3% (inactive) in assay [12]; -6.32% (inactive) in [13]. In assay [15], the max response was -4.43% (inactive). In addition, the Potency result in [3], in [4], in [11] and in assay [14] was “inactive” each time. Besides, the outcome in assay [5] and in assay [16] was inactive. In assay [17], the activity change % (negative = inhibition) is 5.8% (inactive).

Turning to `CC(C)CCCCCCCCCCCCCCC(=O)O`, the results for the activation in assay [1], in [9] and in [10] were -9.44% (inactive), 1.15% (inactive) and -2.9% (inactive), respectively. The max response was 7.35% in assay [2]; -6.99% in [20]; -12.3% in [7]; -25.1% (inactive) in assay [8]; 4.34% (inactive) in assay [12]; -0.822% (inactive) in assay [13]. For the same compound, the max response in [15] was 1.88% (inactive). Further, the Potency entry in assay [3], in assay [6], in assay [11] and in [14] was “inactive” throughout. Besides, the outcome in [19] and in assay [16] was inactive. In addition, in [18], the Potency is 39.8 µM (active).

Turning to `O=[N+]([O-])c1ccc(O)cc1C(F)(F)F`, the activation in [1] was -7.74% (inactive); in [10], 14.2% (inactive). Besides, the values for the max response in assay [2], in assay [7] and in [18] were -4.35%, 6.72% and -8.59% (inactive), respectively. In addition, the Potency entry in assay [3], in assay [4], in [6], in [11] and in assay [14] was “inactive” in each case. The result in assay [5] and in assay [16] was inactive. For the same compound, the Potency in assay [8] was 7.94 µM (active); in assay [9] it was 31.6 µM (active).

In the case of `CCOCCOCCOCC`, the results for the activation in [1], in assay [9] and in assay [10] were -5.25% (inactive), -1.74% (inactive) and 0.117% (inactive), respectively. For the same compound, the max response in [2] is 12.8%; in assay [20] it was -3.22%; in assay [7], -7.04%; in [8], -12.1% (inactive); in assay [18], -2.34% (inactive); in assay [12], -4.14% (inactive). Also, the max response in assay [13] was -13.3% (inactive); in assay [15] it was 1.72% (inactive). Also, the Potency result in [3], in assay [4], in [6], in [11] and in assay [14] was “inactive” in each case. Moreover, the result in assay [19], in assay [5] and in [16] was inactive. In addition, the activity change % (negative = inhibition) in [17] is -11.8% (inactive).

On to `CCCCCCCC/C=C\CCCCCCCCO`, for which the activation in assay [1] was -0.954% (inactive); in [10], 0.617% (inactive). Moreover, the max response in assay [2] is 8.68%; in [20], -18.5%; in assay [7], 0.0391%; in assay [8], 6.68% (inactive); in assay [18] it was 8.71% (inactive); in assay [12], -1.08% (inactive). Also, the max response is -11.8% (inactive) in assay [13] and -0.215% (inactive) in assay [15]. Besides, the Potency entry in assay [3], in assay [4], in [6], in [11] and in assay [14] was “inactive” in each case. In addition, the outcome in assay [19] and in assay [5] was inactive. Further, in assay [17], the activity change % (negative = inhibition) is -5.71% (inactive).
